Assay outcomes deposited in PubChem BioAssay by several laboratories.
MPTP inh = permeability transition pore inhibition; isolated mouse mitochondria, Ca2+ swelling absorbance, 30 min; inhibition, % at 10 µM; 360,000 compounds, 1.4% hits; AID 602449;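 active = inhibition of 50% or more, scaled per plate between neutral and stimulator controls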
rCAG binder = binds r(CAG) RNA repeats; r(CAG) RNA repeat, TO-PRO-1 dye displacement fluorescence; inhibition, % at 3 µM; 370,000 compounds, 1.3% hits;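 active = inhibition above the plate cutoff, the mean of all test compounds on that plate plus 3 SD, cut at about 35% in these data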;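 note: higher means more dye released from RNA so lower well fluorescence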
NR3A LBD binder = modulates the human NR3A ligand-binding domain. Tm shift relative to glycine control, % at 25 µM. NR3A LBD differential scanning fluorimetry, Tm shift; 0% = protein alone, 100% = glycine-bound protein. AID 1259313. 340,000 compounds, 2.5% hits;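 active = melting temperature shift of at least 10% of the positive control shift, at one fixed dose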
Myeloid diff MLP = promotes myeloid progenitor differentiation; ER-HoxA9 myeloid progenitors, lysozyme-GFP differentiation, flow cytometry; AID 624256; 360,000 compounds, 1% hits; calls only at 10 µM;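 active = normalized GFP-positive differentiation at or above the plate's own cutoff, the solvent-only control mean plus 3 SD; inconclusive = no clear call, values can overlap the other calls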;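 note: cells exposed to compound for four days before flow analysis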
FAS TE block = inhibitors of human fatty acid synthase thioesterase domain | P49327 | recombinant FAS-TE, OMFH fluorogenic substrate, fluorescence endpoint | inhibition, % at 15 µM | 360,000 compounds, 0.67% hits | AID 602261;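 active = compounds whose normalised, plate-corrected inhibition of enzyme fluorescence in the single-dose primary screen is 50% or more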
FAS-TE conf = confirmation of human fatty acid synthase thioesterase inhibitors; shares compounds with FAS TE block; recombinant FAS-TE, OMFH fluorogenic substrate, fluorescence; inhibition, % at 15 µM; 2,300 compounds, 45% hits; AID 624325;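 active = compounds inhibiting the enzyme by at least 50% at 15 µM in any one of the replicates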
A number is an active result. This is a sample that favours compounds with a hit; in the whole collection about 5.7% have one here.

C[C@@]12C(=O)Nc3ccc(Br)cc3C(=O)N1[C@H]1c3ccccc3OC[C@@H]1[C@@H]2c1ccccc1 was read as MPTP inh inactive, NR3A LBD binder inactive, Myeloid diff MLP inactive, FAS TE block 87.9 and FAS-TE conf inactive.
O=C(CC(C(=O)O)c1ccc(Cl)cc1)c1ccc(Cl)c(Cl)c1 (stereo not drawn) was read as MPTP inh inactive, rCAG binder inactive, NR3A LBD binder inactive, Myeloid diff MLP inactive, FAS TE block 80.4 and FAS-TE conf 81.5.
For CN(Cc1ccccc1)C(=O)COC(=O)c1cc([N+](=O)[O-])ccc1N1CCOCC1 the results were MPTP inh inactive, rCAG binder inactive, NR3A LBD binder inactive, Myeloid diff MLP inactive, FAS TE block 92 and FAS-TE conf 91.
Screening Cn1c(-c2ccc(F)cc2)cnc1NCc1cccc([N+](=O)[O-])c1 returned MPTP inh inactive, rCAG binder inactive, NR3A LBD binder inactive, Myeloid diff MLP inactive, FAS TE block 76.3 and FAS-TE conf 78.3.
For CCC(C)[C@H](NC(=O)[C@H](CC(C)C)NC(=O)OC(C)(C)C)C(=O)N[C@@H](Cc1ccccc1)C(=O)OC (stereo partly drawn) the results were rCAG binder inactive.
`COC(=O)CSc1nnc(-c2ccc(NS(=O)(=O)c3ccc(C(C)(C)C)cc3)cc2)o1` gave rCAG binder inactive.
For COc1ccc2c(c1)[C@@]1(NCCc3c1[nH]c1ccc(OC)cc31)C(=O)N2C the results were rCAG binder inactive.
COc1ccc(C2C(C#N)=C(N)Oc3c2sc2nc(C)cc(C)c32)cc1 (stereo not drawn) was read as MPTP inh inactive, rCAG binder inactive, NR3A LBD binder inactive, Myeloid diff MLP inactive and FAS TE block inactive.
`O=C(NCc1ccccc1)/C(=C\c1cccc([N+](=O)[O-])c1)NC(=O)c1ccco1` gave MPTP inh inactive, rCAG binder inactive, Myeloid diff MLP inactive, FAS TE block 68.0 and FAS-TE conf 76.2.
`Cc1ccc2nc(NC(=O)C3CCN(S(=O)(=O)c4cccs4)CC3)sc2c1` gave MPTP inh inactive, rCAG binder inactive, NR3A LBD binder inactive, Myeloid diff MLP inactive, FAS TE block 68 and FAS-TE conf inactive.
Screening CN(C)CCCNC(=O)/C(=C\C=C\c1ccccc1)NC(=O)c1ccc([N+](=O)[O-])cc1 returned MPTP inh inactive, rCAG binder inactive, NR3A LBD binder inactive, Myeloid diff MLP inactive, FAS TE block 86 and FAS-TE conf 89.
CC(Cc1ccccc1)NC(=O)c1cc([N+](=O)[O-])ccc1Cl (stereo not drawn) was read as MPTP inh inactive, rCAG binder inactive, NR3A LBD binder inactive, Myeloid diff MLP inactive, FAS TE block 57.9 and FAS-TE conf 69.8.
COc1ccc(Cl)cc1NC(=O)CN(C)C(=O)c1cn2ccccc2n1 was read as MPTP inh inactive, rCAG binder inactive, NR3A LBD binder inactive, Myeloid diff MLP inactive and FAS TE block inactive.
Screening CCOC(=O)/C(=N\Nc1ccccc1)P(=O)(c1ccccc1)c1ccccc1 returned MPTP inh inactive, rCAG binder inactive, NR3A LBD binder inactive, Myeloid diff MLP inactive and FAS TE block inactive.
Screening C[C@@H]1CN([C@H](C)CO)S(=O)(=O)c2ccc(C#Cc3ccccc3F)cc2O[C@@H]1CN(C)C(=O)Cc1ccccc1 returned MPTP inh inactive, rCAG binder inactive, Myeloid diff MLP inactive, FAS TE block 69.9 and FAS-TE conf 41.4.
Screening COC(=O)[C@]12C[C@H](CC(=O)N3CCN(C(=O)c4ccco4)CC3)C(=O)N(CCC3=CCCCC3)C1=C[C@H](COCc1ccccc1)O[C@@H]2C returned rCAG binder inactive.
`O=C(NCC1COCCO1)C1CCN(S(=O)(=O)c2cccc3ccccc23)CC1` (stereo not drawn) gave rCAG binder inactive.
CCN(C(=O)[C@@H](C1CC1)[C@@H](O)c1ccc(Cl)cc1)c1ccccc1 was read as rCAG binder inactive.
C[C@H](CO)N1C[C@H](C)[C@@H](CN(C)S(=O)(=O)c2ccc(F)cc2)Oc2c(NC(=O)CCC(F)(F)F)cccc2C1=O was read as MPTP inh inactive, rCAG binder inactive, NR3A LBD binder inactive, Myeloid diff MLP inactive and FAS TE block inactive.
Screening COc1ccc(-c2nn(CCC(=O)O)cc2/C=C2\SC(N)=NC2=O)cc1OC returned MPTP inh inactive, rCAG binder inactive, NR3A LBD binder inactive, Myeloid diff MLP inactive and FAS TE block inactive.
Cc1cccc(C)c1NC(=O)C(c1ccccc1)n1c(=O)c(-c2ccco2)nc2ccccc21 (stereo not drawn) was read as MPTP inh inactive, rCAG binder inactive and Myeloid diff MLP inactive.
Cc1cc2oc3ccc(NCCCN4CCOCC4)cc3c(=O)c2cc1C was read as MPTP inh inactive, rCAG binder inactive, NR3A LBD binder inactive, Myeloid diff MLP inactive and FAS TE block inactive.
`CC1CCCC(C)N1C(=O)COC(=O)c1cc([N+](=O)[O-])ccc1N1CCOCC1` (stereo not drawn) gave MPTP inh inactive, rCAG binder inactive, NR3A LBD binder inactive, Myeloid diff MLP inactive, FAS TE block 63 and FAS-TE conf 74.
For CC(NC(=O)c1ccco1)C(=O)Nc1nccs1 (stereo not drawn) the results were MPTP inh inactive, rCAG binder inactive, NR3A LBD binder inactive, Myeloid diff MLP inactive and FAS TE block inactive.
For Cc1cc(-c2ccccc2)nc(N/N=C/c2ccc([N+](=O)[O-])cc2)n1 the results were MPTP inh inactive, rCAG binder inactive, NR3A LBD binder 24, Myeloid diff MLP inactive, FAS TE block 67 and FAS-TE conf 46.
`CC1CCN(c2ccccc2NC(=O)c2ccc([N+](=O)[O-])o2)CC1` gave MPTP inh inactive, rCAG binder inactive, NR3A LBD binder inactive, Myeloid diff MLP inconclusive and FAS TE block inactive.
CCCCN1CCS(=O)(=O)N(Cc2cn(Cc3ccc(C)cc3)nn2)C(C(=O)OC)C1 (stereo not drawn) was read as rCAG binder inactive.
Screening COc1ccc2c(c1)[C@H]1[C@H](CO2)[C@H](c2ccccc2)[C@]2(C)C(=O)Nc3ccc(Cl)cc3C(=O)N12 returned MPTP inh inactive, rCAG binder inactive, NR3A LBD binder inactive, Myeloid diff MLP inactive, FAS TE block 86.0 and FAS-TE conf inactive.
COc1ccc(CN(C)C(=O)COC(=O)c2cc([N+](=O)[O-])ccc2N2CCCC2)c(OC)c1OC was read as MPTP inh inactive, rCAG binder inactive, NR3A LBD binder inactive, Myeloid diff MLP inactive, FAS TE block 70 and FAS-TE conf 31.
`c1ccc(Cn2ccc3ccc(-c4ccc5ccn(Cc6cccc(-c7ccsc7)c6)c5c4)cc32)cc1` gave rCAG binder inactive.
